According to ChEMBL document CHEMBL2218924, “A broad activity screen in support of a chemogenomic map for kinase signalling research and drug discovery” (Biochem J, 2013):

Tests used:
[1] = biological target: T1, Ephrin type-A receptor 3 (Homo sapiens) (UniProt P29320); details: at 10 µM
T1 sequence (whole entry): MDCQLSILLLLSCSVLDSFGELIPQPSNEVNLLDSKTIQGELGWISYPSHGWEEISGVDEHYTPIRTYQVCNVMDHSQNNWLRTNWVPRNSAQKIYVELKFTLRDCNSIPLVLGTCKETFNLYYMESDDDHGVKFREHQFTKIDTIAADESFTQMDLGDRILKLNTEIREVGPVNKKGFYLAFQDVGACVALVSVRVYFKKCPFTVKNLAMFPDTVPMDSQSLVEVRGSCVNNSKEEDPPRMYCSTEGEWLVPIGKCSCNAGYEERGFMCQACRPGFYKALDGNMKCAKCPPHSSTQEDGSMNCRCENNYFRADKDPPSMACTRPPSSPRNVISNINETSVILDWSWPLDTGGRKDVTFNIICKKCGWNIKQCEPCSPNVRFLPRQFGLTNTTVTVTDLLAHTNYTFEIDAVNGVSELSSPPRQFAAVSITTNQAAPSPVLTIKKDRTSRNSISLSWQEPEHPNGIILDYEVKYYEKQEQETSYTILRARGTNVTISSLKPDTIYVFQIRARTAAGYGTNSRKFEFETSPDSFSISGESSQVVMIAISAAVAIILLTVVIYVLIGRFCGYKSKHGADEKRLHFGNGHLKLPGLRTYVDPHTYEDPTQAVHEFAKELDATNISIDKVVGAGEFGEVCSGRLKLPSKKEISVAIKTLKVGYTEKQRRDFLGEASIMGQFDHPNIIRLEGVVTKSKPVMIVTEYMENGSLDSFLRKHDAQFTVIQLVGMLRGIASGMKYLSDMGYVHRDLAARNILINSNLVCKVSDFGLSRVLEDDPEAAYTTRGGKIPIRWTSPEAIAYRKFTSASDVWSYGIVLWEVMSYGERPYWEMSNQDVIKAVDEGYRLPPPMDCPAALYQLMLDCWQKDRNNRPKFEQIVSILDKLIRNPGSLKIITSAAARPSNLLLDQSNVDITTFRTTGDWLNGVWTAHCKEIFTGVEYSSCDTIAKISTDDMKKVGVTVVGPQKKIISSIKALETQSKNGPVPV

[2] = biological target: Ephrin type-A receptor 5 (Homo sapiens) (UniProt P54756); details: at 1 µM
Chain of Ephrin type-A receptor 5 (Homo sapiens) (P54756 whole entry): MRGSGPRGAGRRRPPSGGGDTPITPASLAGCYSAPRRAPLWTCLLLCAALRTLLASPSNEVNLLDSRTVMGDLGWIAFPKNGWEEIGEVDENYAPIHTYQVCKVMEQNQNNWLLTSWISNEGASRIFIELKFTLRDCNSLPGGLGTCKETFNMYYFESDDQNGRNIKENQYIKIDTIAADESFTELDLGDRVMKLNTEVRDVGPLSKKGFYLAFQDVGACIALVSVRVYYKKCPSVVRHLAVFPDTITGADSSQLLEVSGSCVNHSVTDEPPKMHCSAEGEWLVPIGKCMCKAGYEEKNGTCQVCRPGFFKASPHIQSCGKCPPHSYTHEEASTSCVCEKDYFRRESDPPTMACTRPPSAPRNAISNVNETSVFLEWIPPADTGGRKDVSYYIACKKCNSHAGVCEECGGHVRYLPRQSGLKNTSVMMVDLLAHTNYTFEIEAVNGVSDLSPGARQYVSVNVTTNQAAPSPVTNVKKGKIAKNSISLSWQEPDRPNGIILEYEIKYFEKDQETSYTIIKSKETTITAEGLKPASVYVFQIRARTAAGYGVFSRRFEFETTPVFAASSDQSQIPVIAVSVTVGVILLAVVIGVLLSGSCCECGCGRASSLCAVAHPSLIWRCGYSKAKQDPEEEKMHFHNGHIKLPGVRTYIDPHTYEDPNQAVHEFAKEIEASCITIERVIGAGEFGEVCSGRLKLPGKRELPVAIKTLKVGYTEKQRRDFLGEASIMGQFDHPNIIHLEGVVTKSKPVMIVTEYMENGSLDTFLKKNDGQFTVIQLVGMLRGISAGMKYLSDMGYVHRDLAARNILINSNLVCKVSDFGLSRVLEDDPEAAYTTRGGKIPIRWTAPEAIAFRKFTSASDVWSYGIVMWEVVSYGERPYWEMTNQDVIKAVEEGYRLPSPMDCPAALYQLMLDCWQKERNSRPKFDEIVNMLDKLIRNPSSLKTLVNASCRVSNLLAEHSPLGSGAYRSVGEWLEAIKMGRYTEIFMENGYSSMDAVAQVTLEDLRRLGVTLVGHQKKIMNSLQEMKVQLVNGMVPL

[3] = biological target: Ephrin type-A receptor 5 (Homo sapiens) (UniProt P54756); details: at 10 µM
[4] = biological target: Ephrin type-A receptor 7 (Homo sapiens) (UniProt Q15375); details: at 10 µM
Chain of Ephrin type-A receptor 7 (Homo sapiens) (Q15375 28-998 limits assumed): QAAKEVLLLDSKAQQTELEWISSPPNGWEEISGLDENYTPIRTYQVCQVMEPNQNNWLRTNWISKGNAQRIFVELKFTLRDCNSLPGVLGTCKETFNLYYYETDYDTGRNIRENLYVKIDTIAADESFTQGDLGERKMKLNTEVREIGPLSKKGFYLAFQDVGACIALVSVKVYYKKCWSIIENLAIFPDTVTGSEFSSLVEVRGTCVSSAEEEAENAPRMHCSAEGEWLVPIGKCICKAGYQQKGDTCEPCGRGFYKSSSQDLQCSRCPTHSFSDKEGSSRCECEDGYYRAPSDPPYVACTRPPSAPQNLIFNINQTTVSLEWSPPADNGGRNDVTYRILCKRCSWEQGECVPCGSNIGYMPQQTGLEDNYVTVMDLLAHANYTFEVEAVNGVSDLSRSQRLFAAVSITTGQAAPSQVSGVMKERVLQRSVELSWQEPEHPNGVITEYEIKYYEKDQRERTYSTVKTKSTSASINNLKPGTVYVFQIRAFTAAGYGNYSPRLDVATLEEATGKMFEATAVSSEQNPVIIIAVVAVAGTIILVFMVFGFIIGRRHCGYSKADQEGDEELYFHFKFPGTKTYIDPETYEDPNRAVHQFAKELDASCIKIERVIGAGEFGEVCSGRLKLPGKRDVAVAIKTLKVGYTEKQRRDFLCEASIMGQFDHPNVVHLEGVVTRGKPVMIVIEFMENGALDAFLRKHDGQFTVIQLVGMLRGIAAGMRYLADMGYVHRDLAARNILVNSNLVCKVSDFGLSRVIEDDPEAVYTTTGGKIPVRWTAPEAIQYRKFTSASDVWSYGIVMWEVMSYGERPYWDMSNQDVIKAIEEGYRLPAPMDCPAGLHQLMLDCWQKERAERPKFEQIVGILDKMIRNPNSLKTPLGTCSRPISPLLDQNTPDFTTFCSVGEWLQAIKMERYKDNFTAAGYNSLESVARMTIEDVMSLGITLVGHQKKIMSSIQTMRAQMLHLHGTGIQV

[5] = biological target: T2, Ephrin type-A receptor 8 (Homo sapiens) (UniProt P29322); details: at 1 µM
T2 sequence (whole entry): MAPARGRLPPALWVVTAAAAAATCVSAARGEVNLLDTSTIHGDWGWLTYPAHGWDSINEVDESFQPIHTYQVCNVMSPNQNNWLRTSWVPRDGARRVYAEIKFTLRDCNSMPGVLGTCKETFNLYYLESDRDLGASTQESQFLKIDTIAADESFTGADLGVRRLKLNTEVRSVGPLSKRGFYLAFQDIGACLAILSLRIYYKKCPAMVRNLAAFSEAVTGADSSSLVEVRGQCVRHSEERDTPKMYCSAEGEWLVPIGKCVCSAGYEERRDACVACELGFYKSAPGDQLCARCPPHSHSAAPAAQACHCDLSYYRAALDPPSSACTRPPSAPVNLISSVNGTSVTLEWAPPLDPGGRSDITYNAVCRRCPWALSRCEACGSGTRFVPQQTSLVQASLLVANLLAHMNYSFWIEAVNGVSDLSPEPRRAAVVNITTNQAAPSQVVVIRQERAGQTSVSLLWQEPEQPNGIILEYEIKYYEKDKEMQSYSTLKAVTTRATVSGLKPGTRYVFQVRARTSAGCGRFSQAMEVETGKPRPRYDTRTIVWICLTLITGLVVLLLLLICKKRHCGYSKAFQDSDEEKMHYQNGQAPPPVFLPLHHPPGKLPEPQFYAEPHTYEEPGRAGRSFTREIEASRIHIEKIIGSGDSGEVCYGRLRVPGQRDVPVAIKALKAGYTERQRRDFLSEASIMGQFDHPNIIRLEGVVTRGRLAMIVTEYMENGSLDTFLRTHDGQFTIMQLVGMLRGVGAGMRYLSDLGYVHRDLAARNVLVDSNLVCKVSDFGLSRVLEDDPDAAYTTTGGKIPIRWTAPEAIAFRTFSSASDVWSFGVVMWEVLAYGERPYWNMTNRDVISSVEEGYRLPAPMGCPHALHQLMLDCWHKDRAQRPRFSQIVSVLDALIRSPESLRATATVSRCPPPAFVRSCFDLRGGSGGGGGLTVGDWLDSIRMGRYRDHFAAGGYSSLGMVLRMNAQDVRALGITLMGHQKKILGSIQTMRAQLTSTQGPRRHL

[6] = biological target: T2, Ephrin type-A receptor 8 (Homo sapiens); details: at 10 µM
[7] = biological target: T3, Ephrin type-B receptor 1 (Homo sapiens) (UniProt P54762); details: at 1 µM
T3 sequence (whole entry): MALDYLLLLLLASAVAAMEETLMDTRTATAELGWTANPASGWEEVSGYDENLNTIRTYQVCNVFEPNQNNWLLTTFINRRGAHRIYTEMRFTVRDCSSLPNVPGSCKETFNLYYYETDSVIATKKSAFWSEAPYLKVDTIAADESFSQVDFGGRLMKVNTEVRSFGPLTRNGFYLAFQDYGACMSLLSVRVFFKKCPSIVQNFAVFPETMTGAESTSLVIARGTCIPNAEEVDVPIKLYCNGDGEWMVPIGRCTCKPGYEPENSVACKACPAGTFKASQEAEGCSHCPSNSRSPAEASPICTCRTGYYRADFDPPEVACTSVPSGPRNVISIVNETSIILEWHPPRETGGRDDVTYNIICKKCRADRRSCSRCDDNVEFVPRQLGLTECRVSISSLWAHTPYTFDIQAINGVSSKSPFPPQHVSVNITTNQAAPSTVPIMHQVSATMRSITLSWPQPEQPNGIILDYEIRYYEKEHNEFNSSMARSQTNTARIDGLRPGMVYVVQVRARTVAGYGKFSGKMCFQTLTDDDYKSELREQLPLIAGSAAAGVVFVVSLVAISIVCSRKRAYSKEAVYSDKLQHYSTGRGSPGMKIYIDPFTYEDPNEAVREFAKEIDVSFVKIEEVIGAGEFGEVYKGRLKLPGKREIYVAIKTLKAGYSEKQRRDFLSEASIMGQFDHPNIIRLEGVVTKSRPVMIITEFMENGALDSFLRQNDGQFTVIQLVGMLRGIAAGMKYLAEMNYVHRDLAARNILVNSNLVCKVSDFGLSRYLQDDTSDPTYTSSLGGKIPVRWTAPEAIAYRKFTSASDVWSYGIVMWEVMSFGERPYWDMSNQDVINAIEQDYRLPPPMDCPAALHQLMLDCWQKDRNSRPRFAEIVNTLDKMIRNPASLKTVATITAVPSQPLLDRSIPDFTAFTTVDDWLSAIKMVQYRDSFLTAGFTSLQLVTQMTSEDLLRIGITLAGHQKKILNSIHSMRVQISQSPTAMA

[8] = biological target: T3, Ephrin type-B receptor 1 (Homo sapiens); details: at 10 µM
[9] = biological target: T4, Ephrin type-B receptor 2 (Homo sapiens) (UniProt P29323); details: at 10 µM
T4 sequence (whole entry): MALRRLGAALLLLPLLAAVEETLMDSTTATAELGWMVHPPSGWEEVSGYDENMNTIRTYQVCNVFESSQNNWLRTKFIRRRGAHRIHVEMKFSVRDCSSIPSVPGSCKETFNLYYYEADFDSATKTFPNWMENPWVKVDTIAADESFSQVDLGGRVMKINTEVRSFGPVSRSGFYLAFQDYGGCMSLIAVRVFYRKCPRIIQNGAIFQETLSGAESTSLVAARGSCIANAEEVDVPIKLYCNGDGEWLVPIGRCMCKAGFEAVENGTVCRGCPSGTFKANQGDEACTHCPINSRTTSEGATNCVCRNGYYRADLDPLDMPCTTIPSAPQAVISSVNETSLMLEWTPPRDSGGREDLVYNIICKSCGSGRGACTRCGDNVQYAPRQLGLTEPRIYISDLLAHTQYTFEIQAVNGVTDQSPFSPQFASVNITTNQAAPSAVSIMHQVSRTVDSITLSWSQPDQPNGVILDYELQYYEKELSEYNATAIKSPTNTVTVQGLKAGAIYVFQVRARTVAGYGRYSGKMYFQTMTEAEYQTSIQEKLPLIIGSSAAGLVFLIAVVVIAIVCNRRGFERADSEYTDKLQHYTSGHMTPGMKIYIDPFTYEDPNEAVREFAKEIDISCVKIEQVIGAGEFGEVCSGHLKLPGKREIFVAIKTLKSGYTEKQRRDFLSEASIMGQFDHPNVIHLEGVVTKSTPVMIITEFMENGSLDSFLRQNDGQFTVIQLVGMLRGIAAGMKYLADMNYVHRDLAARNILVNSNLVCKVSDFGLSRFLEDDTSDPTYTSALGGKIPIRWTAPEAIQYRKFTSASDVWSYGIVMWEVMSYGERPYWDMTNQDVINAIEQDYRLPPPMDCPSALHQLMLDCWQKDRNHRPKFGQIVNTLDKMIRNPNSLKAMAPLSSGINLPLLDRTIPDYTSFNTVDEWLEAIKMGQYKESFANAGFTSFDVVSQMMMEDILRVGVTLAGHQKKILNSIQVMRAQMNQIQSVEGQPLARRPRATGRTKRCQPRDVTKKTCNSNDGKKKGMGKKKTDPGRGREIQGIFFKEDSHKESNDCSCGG

[10] = biological target: T5, Ephrin type-B receptor 4 (Homo sapiens) (UniProt P54760); details: at 1 µM
T5 sequence (whole entry): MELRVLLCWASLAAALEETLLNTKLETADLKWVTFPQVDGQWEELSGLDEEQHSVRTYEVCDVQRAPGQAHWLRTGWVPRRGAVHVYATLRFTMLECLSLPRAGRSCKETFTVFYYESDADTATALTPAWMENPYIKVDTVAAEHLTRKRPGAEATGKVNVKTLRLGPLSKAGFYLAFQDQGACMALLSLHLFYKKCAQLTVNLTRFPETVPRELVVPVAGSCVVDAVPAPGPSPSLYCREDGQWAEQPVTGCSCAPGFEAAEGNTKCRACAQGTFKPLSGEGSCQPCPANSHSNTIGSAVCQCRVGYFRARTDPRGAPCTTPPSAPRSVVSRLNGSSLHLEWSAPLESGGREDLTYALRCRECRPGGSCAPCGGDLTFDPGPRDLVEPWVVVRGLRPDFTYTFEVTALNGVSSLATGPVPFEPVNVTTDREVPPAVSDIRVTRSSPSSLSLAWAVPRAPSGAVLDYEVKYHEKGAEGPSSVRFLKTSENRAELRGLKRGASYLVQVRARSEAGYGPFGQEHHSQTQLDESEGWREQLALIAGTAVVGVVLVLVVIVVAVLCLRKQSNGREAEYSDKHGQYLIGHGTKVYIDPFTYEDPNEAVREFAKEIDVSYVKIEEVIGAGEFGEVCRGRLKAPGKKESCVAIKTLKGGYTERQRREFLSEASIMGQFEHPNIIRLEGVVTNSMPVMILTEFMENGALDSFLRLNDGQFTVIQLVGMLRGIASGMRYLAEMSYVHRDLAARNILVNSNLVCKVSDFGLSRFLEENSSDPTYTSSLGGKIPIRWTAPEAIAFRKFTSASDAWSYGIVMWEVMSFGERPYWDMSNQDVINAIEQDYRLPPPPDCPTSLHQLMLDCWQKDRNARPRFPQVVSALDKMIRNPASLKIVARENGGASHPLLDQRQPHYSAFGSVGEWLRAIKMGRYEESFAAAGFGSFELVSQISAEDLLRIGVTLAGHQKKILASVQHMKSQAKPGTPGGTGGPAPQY

[11] = biological target: T5, Ephrin type-B receptor 4 (Homo sapiens); details: at 10 µM
[12] = biological target: Ephrin type-A receptor 7 (Homo sapiens) (UniProt Q15375); details: at 1 µM
[13] = biological target: T4, Ephrin type-B receptor 2 (Homo sapiens); details: at 1 µM
[14] = biological target: Focal adhesion kinase 1 (Homo sapiens) (UniProt Q05397); details: at 1 µM
Chain of Focal adhesion kinase 1 (Homo sapiens) (Q05397 2-1052 limits assumed): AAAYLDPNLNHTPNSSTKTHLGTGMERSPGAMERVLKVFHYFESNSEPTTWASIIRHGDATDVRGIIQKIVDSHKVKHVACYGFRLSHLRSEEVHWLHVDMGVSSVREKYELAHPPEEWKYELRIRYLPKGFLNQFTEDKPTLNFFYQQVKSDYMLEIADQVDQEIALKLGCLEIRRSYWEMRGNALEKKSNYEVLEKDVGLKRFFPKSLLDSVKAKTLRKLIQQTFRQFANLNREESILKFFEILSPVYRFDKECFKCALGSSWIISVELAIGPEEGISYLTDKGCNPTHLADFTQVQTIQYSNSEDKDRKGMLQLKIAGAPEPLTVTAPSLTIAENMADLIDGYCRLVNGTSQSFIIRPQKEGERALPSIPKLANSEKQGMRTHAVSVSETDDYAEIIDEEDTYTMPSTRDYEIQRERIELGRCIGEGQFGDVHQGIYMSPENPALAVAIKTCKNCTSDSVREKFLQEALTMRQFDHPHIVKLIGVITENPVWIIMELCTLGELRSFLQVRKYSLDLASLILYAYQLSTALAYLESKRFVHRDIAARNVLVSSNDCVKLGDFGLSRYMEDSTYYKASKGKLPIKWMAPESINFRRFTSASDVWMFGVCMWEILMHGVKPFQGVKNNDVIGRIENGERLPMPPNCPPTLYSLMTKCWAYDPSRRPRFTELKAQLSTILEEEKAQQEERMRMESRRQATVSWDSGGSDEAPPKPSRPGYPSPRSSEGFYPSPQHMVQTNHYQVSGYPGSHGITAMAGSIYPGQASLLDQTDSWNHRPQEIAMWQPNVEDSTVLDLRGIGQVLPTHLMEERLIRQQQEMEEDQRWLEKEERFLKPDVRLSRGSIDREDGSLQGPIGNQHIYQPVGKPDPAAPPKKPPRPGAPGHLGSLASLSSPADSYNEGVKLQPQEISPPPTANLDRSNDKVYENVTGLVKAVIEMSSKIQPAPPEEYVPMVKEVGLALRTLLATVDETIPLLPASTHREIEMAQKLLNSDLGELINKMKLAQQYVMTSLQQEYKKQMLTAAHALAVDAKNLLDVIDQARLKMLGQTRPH

SMILES	residual activity [1] [%]	residual activity [2] [%]	residual activity [3] [%]	residual activity [4] [%]	residual activity [5] [%]	residual activity [6] [%]	residual activity [7] [%]	residual activity [8] [%]	residual activity [9] [%]	residual activity [10] [%]	residual activity [11] [%]	residual activity [12] [%]	residual activity [13] [%]	residual activity [14] [%]
COc1cc2c(cc1OC)-c1n[nH]c(Nc3cccc(F)c3)c1C2	42	103	43	64	69	26	83	43	64	77	35	–	–	–
O=C1Cc2c([nH]c3ccc(Br)cc23)-c2ccccc2N1	58	–	–	72	95	82	98	76	120	89	71	98	121	82
